Reference: PubChem BioAssay (NCATS)
Where “and” joins values, the source holds several entries; their conditions need not be identical. Equal values may be shown once. Inconclusive results are not listed. Calls of active or inactive are those of the source. Unless noted, no rule for the calls is given here.

Test system: not listed separately
Test: qHTS assay to identify inhibitors of the type 1 interferon - major histocompatibility complex class I in skeletal muscle: Counter screen cell viability and HiBit confirmation (AID 1347412; active = well fitted inhibition curve with a large enough effect; also: potency is read from the fitted curve at half-maximal effect; nearly all actives have a fitted effect of over 60% in size)
Conditions: iHSKM muscle cells + IFN-b, HiBiT or CellTiter-Glo, 24 h; HiBiT
How it was run: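 HLA-B*08:01–HiBiT knock-in immortalized human myoblasts (C25cl48) stimulated with 4.0 ng/ml human IFN-beta and dosed with compound in a 12-point 1:3 titration (top final 46 uM). After 24 hrs at 37 C, HiBiT lytic luminescence or CellTiter Glo ATP read out.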
In the case of `CC(=O)[C@]1(O)Cc2c(O)c3c(c(O)c2[C@@H](O[C@H]2C[C@H](N)[C@H](O)[C@H](C)O2)C1)C(=O)c1ccccc1C3=O`, the Potency is reported as 0.883 µM (active).
With `C[n+]1cc2c3c(ccc2c2ccc4cc5c(cc4c21)OCO5)OCO3` the Potency was 1.11 µM (active).
With `Nc1ncn([C@@H]2O[C@H](CO)[C@@H](O)[C@H]2O)c(=O)n1` the Potency was 14 µM (active).

Target: Nuclear receptor subfamily 1 group I member 2 (Rattus norvegicus) (UniProt Q9R1A7)
Sequence (Q9R1A7 whole entry, looked up): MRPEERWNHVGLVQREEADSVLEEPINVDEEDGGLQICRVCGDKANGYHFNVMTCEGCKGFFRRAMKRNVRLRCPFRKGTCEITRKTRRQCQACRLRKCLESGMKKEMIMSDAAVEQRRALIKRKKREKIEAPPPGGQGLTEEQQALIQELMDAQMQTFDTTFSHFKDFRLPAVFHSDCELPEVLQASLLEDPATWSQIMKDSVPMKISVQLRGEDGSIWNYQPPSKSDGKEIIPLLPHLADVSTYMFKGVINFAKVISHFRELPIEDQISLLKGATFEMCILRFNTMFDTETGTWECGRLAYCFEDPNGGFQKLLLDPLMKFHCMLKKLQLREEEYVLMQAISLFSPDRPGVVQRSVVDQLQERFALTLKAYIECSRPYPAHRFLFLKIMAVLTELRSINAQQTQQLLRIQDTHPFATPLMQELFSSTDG
Test: qHTS assay for small molecule activators of the rat pregnane X receptor (rPXR) signaling pathway (AID 651751); also: 0% is about no effect
Conditions: rPXR reporter cells, luciferase (One-Glo), 24 h
With `C[C@]12C=CC(=O)C=C1CC[C@H]1[C@@H]3C[C@@H](O)[C@](O)(C(=O)CO)[C@@]3(C)C[C@H](O)[C@@]12F` the max response was 3.64% (inactive).
With `CC(C)(Oc1ccc(CCNC(=O)c2ccc(Cl)cc2)cc1)C(=O)O` the max response was -5.47% (inactive).
For `O=C(O)CCCCCCCC(=O)O`, the max response was -2.29% (inactive).
For `COc1ccc(CN(CCN(C)C)c2ccccn2)cc1`, the max response was 7.02% (inactive).
In the case of `CN=C(NC#N)NCCSCc1nc[nH]c1C`, the max response is reported as 5.73% (inactive).
In the case of `CCCCNC(=O)NS(=O)(=O)c1ccc(C)cc1`, the max response is reported as -1.54% (inactive) and 0.831% (inactive).
For `Cc1ccc(S(=O)(=O)NC(=O)NN2CCCCCC2)cc1`, the max response was 0.57% (inactive).
With `Nc1nc(N)c2nc(-c3ccccc3)c(N)nc2n1` the max response was 0.808% (inactive) and 7.32% (inactive).
For `NC(=O)N1c2ccccc2C=Cc2ccccc21`, the max response was 5.91% (inactive) and 3.5% (inactive).
For `NC(=Nc1ccccc1)Nc1ccccc1`, the max response was -0.275% (inactive) and 5.17% (inactive).
In the case of `CC(=O)Nc1nnc(S(N)(=O)=O)s1`, the max response is reported as 0.356% (inactive).

Test system: not listed separately
Test: qHTS assay for small molecule activators of the human pregnane X receptor (PXR) signaling pathway (AID 720659); also: 0% is about no effect
Conditions: DPX-2 HepG2 CYP3A4-luciferase, 24 h; series mostly up to 92.3 µM; activation: at the top concentration
With `O=C(O)CCCCCCCC(=O)O` the “activation” value was 23.3% (inactive).
For `O=c1[nH]c(=O)n([C@H]2C[C@H](O)[C@@H](CO)O2)cc1Br`, the “activation” value was 8.7% (inactive).
For `CCCCNC(=O)NS(=O)(=O)c1ccc(C)cc1`, the outcome was “inactive”.
For `CC(=O)Nc1nnc(S(N)(=O)=O)s1`, the “activation” value was 6% (inactive).
With `COc1cc(Cc2cnc(N)nc2N)cc(OC)c1OC` the “activation” value was 12.8% (inactive).
With `Nc1ncn([C@@H]2O[C@H](CO)[C@@H](O)[C@H]2O)c(=O)n1` the outcome was “inactive”.
